# Screening results from PubChem.
# In the library only some 3.1% were active in any assay of this set; here they are far more common.
# TSHR antag: human thyrotropin receptor antagonism. P16473. TSHR-expressing cells, TSH-stimulated cAMP HTRF, 2 h; hits give low values. activity change, negative = inhibition, % at 11.5 µM. 330,000 compounds, 0.2% hits. AID 504810;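 active = activity change below a set negative limit, meaning inhibition stronger than a set level, cut at about -70% in these data; inconclusive = activity change between two set negative limits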; note: % is set by controls: 0 for no effect and ±100 for the full control effect
#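 Read-out is FRET at 665 nm (cryptate excitation 337 nm) from a cryptate-tagged anti-cAMP antibody, competed by cell cAMP against cAMP-d2. Compounds are tested on freshly harvested TSHR cells challenged with 4nM TSH (EC80) for 2 hours at 37 deg C.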
# VDR inhibitor: blocks the human vitamin D receptor. 400,000 compounds, 0.93% hits. VDR-SRC2-3 peptide fluorescence polarization, 2 h. P11473. Potency, µM, inactives show max response, negative = inhibition, hits mostly inhibitors; note: potency is the fitted concentration of half-maximal effect; % is set by controls: 0 for no effect and ±100 for the full control effect
# Target sequence (P11473 whole entry, looked up): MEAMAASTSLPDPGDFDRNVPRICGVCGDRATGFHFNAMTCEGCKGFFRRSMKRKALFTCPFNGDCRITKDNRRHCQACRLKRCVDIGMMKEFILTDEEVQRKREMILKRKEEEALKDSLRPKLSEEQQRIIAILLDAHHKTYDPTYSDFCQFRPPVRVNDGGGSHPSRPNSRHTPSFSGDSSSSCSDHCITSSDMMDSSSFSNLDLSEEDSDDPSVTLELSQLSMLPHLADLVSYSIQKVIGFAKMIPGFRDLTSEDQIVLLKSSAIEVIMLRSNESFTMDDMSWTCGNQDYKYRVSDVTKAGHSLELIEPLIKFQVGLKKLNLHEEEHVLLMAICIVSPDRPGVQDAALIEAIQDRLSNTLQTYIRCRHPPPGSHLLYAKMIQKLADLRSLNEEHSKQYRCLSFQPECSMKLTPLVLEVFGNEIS
#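 After 23 nl compound addition and a short centrifugation, plates sat for 2 hours at ambient temperature; polarization of fluorescence then indicated loss of VDR binding to peptide SRC2-3.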
# Vif-A3G inh: inhibitors of Vif-APOBEC3G interaction; Q9HC16; HeLa A3G-eYFP + Vif (tagged APOBEC3G with the HIV-1 protein that degrades it), YFP fluorescence, overnight; Potency, µM (titrated, usually from 46.1 µM), inactives show at the top dose activity, negative = active, usual class: inhibitors; 410,000 compounds, 0.076% hits; AID 602310; note: potency is the fitted concentration of half-maximal effect; % is set by controls: 0 for no effect and ±100 for the full control effect; nearly all actives have a fitted effect of over 60% in size
#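 HeLa cells stably expressing Vif and C-terminally eYFP-tagged A3G, seeded overnight at 37 deg C, then exposed to compound by pintool overnight at 37 deg C. Rise in yellow fluorescence (Ex 488/Em 500-530, Acumen) marks blocked Vif-driven A3G degradation.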
# Vif-A3F inh: inhibitors of Vif-A3F interaction; HeLa A3F-eYFP + Vif (tagged APOBEC3F with the HIV-1 protein that degrades it), YFP fluorescence increase; Potency, µM (titrated, usually from 46.1 µM), without a hit: top-dose activity, negative = active; 390,000 compounds, 0.2% hits; note: potency is the fitted concentration of half-maximal effect; % of control where 0% means no effect; nearly all actives have a fitted effect of over 65% in size
#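 HeLa cells stably expressing A3F-eYFP plus Vif, plated and incubated overnight at 37 deg C, then exposed to compounds overnight at 37 deg C. Blocked degradation read as raised yellow fluorescence (Ex 488/Em 500-530).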
# PLK1 PBD block: inhibitors of human PLK1 polo-box domain binding | P53350 | Plk1 PBD binding of FITC phosphopeptide, fluorescence polarization | Potency, µM, inactives show max response, negative = inhibition, hits mostly inhibitors | 360,000 compounds, 2.8% hits; note: potency is the fitted concentration of half-maximal effect; series mostly up to about 57 µM; % is set by controls: 0 for no effect and ±100 for the full control effect; nearly all actives have a fitted effect of over 65% in size
# * marks the source's active call; other numbers are inactive results; u = inconclusive; x = no result shown. Unless noted, calls come from the whole dose curve; as a rule, active = well fitted curve in the direction sought with a large enough effect; inconclusive = small, poorly fitted or top-dose-only effect, or another doubt; inactive = no such curve, though single readings can be large; an effect the other way counts as inactive or inconclusive.
SMILES,TSHR antag,VDR inhibitor,Vif-A3G inh,Vif-A3F inh,PLK1 PBD block
O[C@@H]1[C@@H]2c3cc4c(cc3CN3CCC(=C[C@@H]1O)[C@H]23)OCO4,x,0%,x,x,x
O=C1C=CC(=C(c2ccc(O)cc2)c2ccc(O)cc2)C=C1,-2,50µM*,u,2%,5%
Cc1ccc(S(=O)(=O)N2[C@@H](c3ccc(C(C)(C)C)cc3)C(C(=O)O)=CC[C@H]2c2ccc(C(C)C)cc2)cc1,-7,-7%,-11%,-2%,17µM*
CCOC(=O)c1c(N)sc(-c2ccccc2)c1C,-4,-15%,-5%,-9%,19µM*
COc1ccccc1NC(=O)CCC(=O)O,9,3%,2%,-3%,-8%
Cc1ccc(/C=c2\sc3nc(-c4ccco4)nn3c2=O)o1,8,-9%,2%,-19%,9.5µM*
COc1cc(/C=N/n2cnn(Cc3ccccc3Cl)c2=S)cc(OC)c1OC,-7,u,-1%,7%,u
O=C(C=Cc1ccc2c(c1)OCO2)c1ccccc1,x,40µM*,-3%,-8%,-5%
COCCn1c(=O)c(-c2ccc(Cl)cc2)nc2cnc(Nc3ccccc3)nc21,x,10%,x,x,x
COc1ccccc1N1CCN(S(=O)(=O)CCNC(=O)C(c2ccccc2)c2ccccc2)CC1,x,14%,4%,3%,x
c1ccc(CNc2nc(-c3cccs3)nc3ccccc23)cc1,10,4%,-5%,u,-1%
C/C=C/Cn1c(SCc2ccccc2)nc2c1c(=O)[nH]c(=O)n2C,-11,u,-10%,-11%,24µM*
Cc1cc(=O)[nH]c2ccc(O)cc12,x,x,-4%,x,x
COc1ccc(/C=C2\SC(=S)NC2=O)cc1OS(=O)(=O)c1ccc(NC(C)=O)cc1,u,-14%,-20%,-8%,u
CC1CC(C)CN(C(=O)CCc2nnc3ccc(N4CCCCC4)nn23)C1 (configuration not stated),-9,-17%,2%,0%,30µM*
CC[n+]1ccc(/C=C2\Sc3ccccc3N2CCCS(=O)(=O)[O-])c2ccccc21,-1,-19%,u,3.5µM*,-23%
CCN(CC)c1ccc(/C=C/C(=O)c2ccc(Br)cc2)cc1,-30,-30%,u,25µM*,-53%
O=C1NC(c2cccs2)Nc2ccccc21 (configuration not stated),10,-19%,0%,-1%,2.7µM*
COc1cnc(-c2ccccn2)nc1Oc1ccc(F)cc1F,2,7%,-1%,11µM*,0%
